A selection: hits, their analogues and other compounds. The true share with any hit is near 0.71%.
FXIIa mix inh: inhibitors of human coagulation factor XIIa, pooled mixtures; purified FXIIa, fluorogenic substrate; inhibition, % at 5 µM; 62,000 tested, 0.2% active; AID 684;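 also: 0% = enzyme without compound and 100% = no enzyme blank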
CatG inh: blocks human cathepsin G enzyme activity. AID 581. inhibition, % at 5 µM (by protocol). 62,000 tested, 0.2% active. purified enzyme, AMC-tetrapeptide fluorescence, pooled mixtures;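 active = inhibition above 20% in each of the two mixture wells holding the compound; inactive = inhibition of 20% or less in either well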;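 also: 0% = enzyme control without mixture and 100% = blank lacking enzyme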
C1s inh: blocks human complement C1s protease activity; mean inhibition % of two 10-compound mixtures (active compounds read high), % at 5 µM (by protocol); P09871; purified C1s, fluorogenic AMC substrate, pooled mixtures; 62,000 tested, 0.16% active; AID 538;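 active = inhibition above 20% in each of the two 10-compound mixture wells holding the compound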;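 also: 0% = enzyme wells lacking compound mixture and 100% = no-enzyme blank wells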
mHtt clearance: mutant huntingtin protein clearance | HeLa Exon1htt(103Q)mCFP, aggregate imaging; zero = plate's median compound well | inhibition, % at 1.5 µM | 47,000 tested, 0.42% active;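 active = inhibition of aggregate fluorescence above about 70%, also judged a hit by eye on the cell image, limit read from the data, passing the limit was not always enough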;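 also: cells exposed to compound for three days before fixation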
FXIa mix inh: blocks human factor XIa in pooled compound mixtures. P03951. purified FXIa, fluorogenic substrate. inhibition, % at 5 µM. 62,000 tested, 0.19% active. AID 680;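 also: each value is inhibition by a whole ten-compound pool holding the compound; 0% = enzyme with no mixture and 100% = wells lacking enzyme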
Active calls of the source: *; . = no result given. Rule as the data show it, unless noted: active = inhibition above about 20% (passing the limit was not always enough); inactive = the rest.

SMILES	FXIIa mix inh	CatG inh	C1s inh	mHtt clearance	FXIa mix inh
CCC1(CC)C(=O)NC(=NCCc2c[nH]c3ccccc23)NC1=O	7.6	6.3	-30.2	-5.5	-3.1
Cc1cc(OCC(=O)NC2CCS(=O)(=O)C2)c2c3c(c(=O)oc2c1)CCC3 (centres undefined)	1.4	-11.5	-33.5	.	-24.1
CCN1CCC(O)(c2ccccc2)C(C(=O)c2ccccc2)C1 (centres undefined)	.	.	.	86.6*	.
CCOC(=O)C(O)(c1ccc(N(CC)S(=O)(=O)c2ccccc2)cc1)C(F)(F)F (centres undefined)	6.8	8.6	16.6	-43.6	8.8
COc1ccccc1CC1C(=O)C2CCN1CC2 (centres undefined)	.	.	.	49.0	.
CCOC(=O)c1c(NC(=O)C(c2ccccc2)c2ccccc2)sc2c1C1CCN2CC1	.	.	.	74.9*	.
CCCCc1ccc2[nH]cc(CCN)c2c1	-16.7	1.8	-6.8	74.8*	7.7
COc1ccccc1CN1CCCCC1c1cccnc1 (centres undefined)	0.3	9.9	58.9*	16.1	5.1
